# Measured values from PubChem BioAssay (NCATS).
# Results filed as inconclusive are left out. Activity calls are given as the source filed them. Calls come from the whole dose curve; as a rule, active = well fitted inhibition curve with a large enough effect; inconclusive = small, poorly fitted or top-dose-only effect; inactive = flat fitted curve, though single readings scatter.
# Target: Glutathione peroxidase 1 (Homo sapiens) (UniProt P07203)
# Assay: Primary qHTS Assay for Inhibitors of Recombinant Selenoprotein Glutathione Peroxidase 1 (GPX1) (AID 1845191)
# Details: recombinant GPX1, GR-coupled NADPH fluorescence, 15 min; series mostly up to 48.8 µM; activity, negative = inhibition: at the top concentration
# In short: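 Recombinant GPX1 (10 nM final) was preincubated with compound for 30 min at room temperature, then reacted with 1 mM GSH, 0.5 mM CHP, 0.5 mM NADPH and 100 nM glutathione reductase; NADPH fluorescence (340/450 nm) was read at 0 and 15 min.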
# % is set by controls: 0 for no effect and ±100 for the full control effect.
# Note: nearly all actives have a fitted effect of over 65% in size.
# Chain of Glutathione peroxidase 1 (Homo sapiens) (P07203 whole entry, looked up): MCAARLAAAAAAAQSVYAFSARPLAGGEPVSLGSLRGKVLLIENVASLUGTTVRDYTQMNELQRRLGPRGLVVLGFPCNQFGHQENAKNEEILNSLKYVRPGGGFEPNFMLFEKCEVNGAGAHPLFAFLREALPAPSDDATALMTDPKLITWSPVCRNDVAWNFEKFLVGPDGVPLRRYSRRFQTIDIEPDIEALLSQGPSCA
SMILES,outcome,"activity, negative = inhibition",Potency
CN1CCC(=C2c3ccccc3CCc3cccnc32)CC1,inactive,–,–
O=C(O)CCC(=O)OC[C@@H](NC(=O)C(Cl)Cl)[C@H](O)c1ccc([N+](=O)[O-])cc1,–,-26.1% (inactive),–
CCCCC(O)/C=C(C)/C=C/C=C/C(=O)N1CCCC1=O (stereo not given),–,-4.13% (inactive),–
Cc1nc(C2CCCCC2)c(-c2ccc(S(N)(=O)=O)c(F)c2)o1,inactive,–,–
C[C@@H](C1=C(CCN(C)C)Cc2ccccc21)c1ccccn1,–,-5.3% (inactive),–
Cc1ccc(C(=O)C(=O)O)cc1C,–,-9.4% (inactive),–
Oc1ccccc1,–,-13.6% (inactive),–
NC(=O)NC1N=C([O][Al])NC1=O (stereo not given),–,-4.68% (inactive),–
O=S(=O)(O)c1ccc2nc(-c3ccccc3)[nH]c2c1,inactive,–,–
CC(=O)OCC[N+](C)(C)C,–,-3.26% (inactive),–
CCCCCCOC(=O)NC(=N)c1ccc(NCc2nc3cc(C(=O)N(CCC(=O)OCC)c4ccccn4)ccc3n2C)cc1,–,–,inactive
CC(C)C(=O)Nc1cccc(C2CN3CCSC3=N2)c1 (stereo not given),inactive,–,–
C#CC(C)(CC)OC(=O)c1ccccc1C(=O)O (stereo not given),–,-7.62% (inactive),–
CCCCN(CCN(CCCC)C(=O)N1CCOCC1)C(=O)N1CCOCC1,inactive,–,–
[O-][n+]1cccc(/C(Cl)=N/OC[C@@H](O)CN2CCCCC2)c1,–,1.87% (inactive),–
CCCCCCCCCCCCCCCC[N+](C)(C)Cc1ccccc1,–,-13.5% (inactive),–
CC(C)NCCCC1(C(N)=O)c2ccccc2-c2ccccc21,inactive,–,–
CCCc1ccc(OCC(=O)N2CCN(C(=O)COc3ccc(CCC)cc3OC)CC2)c(OC)c1,inactive,–,–
CC(=O)N(CC(=O)N(C)C)c1ccccc1,–,2.13% (inactive),–
CC1CCCCN1CCCOC(=O)c1ccc(OC2CCCCC2)cc1 (stereo not given),inactive,–,–
O=C(O)c1ccccc1Nc1cc(Cl)ccc1C(=O)O,–,-21.2% [at 27.7 µM] (inactive),–
CC(C)=CCC/C(C)=C/CC/C(C)=C/C(=O)OCC(=O)[C@@]1(O)CC[C@H]2[C@@H]3CCC4=CC(=O)C=C[C@]4(C)[C@H]3[C@@H](O)C[C@@]21C,inactive,–,–

# Target: Phospholipid hydroperoxide glutathione peroxidase GPX4 (Homo sapiens) (UniProt P36969)
# Assay: Primary qHTS Assay for Inhibitors of Recombinant Selenoprotein Glutathione Peroxidase 4 (GPX4) (AID 1845192); note: potency is the fitted concentration of half-maximal effect
# Details: recombinant GPX4, GR-coupled NADPH fluorescence, 15 min; series mostly up to 50 µM; activity change, negative = inhibition: at the top concentration
# In short: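 GR-coupled readout: 100 nM GR, 1 mM GSH, 0.5 mM NADPH; NADPH fluorescence (ex 340/em 450 nm) read at t=0 and after 15 min RT. GPX4 200 nM, preincubated 30 min with compound; substrate 0.5 mM CHP.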
# Chain of Phospholipid hydroperoxide glutathione peroxidase GPX4 (Homo sapiens) (P36969 whole entry, looked up): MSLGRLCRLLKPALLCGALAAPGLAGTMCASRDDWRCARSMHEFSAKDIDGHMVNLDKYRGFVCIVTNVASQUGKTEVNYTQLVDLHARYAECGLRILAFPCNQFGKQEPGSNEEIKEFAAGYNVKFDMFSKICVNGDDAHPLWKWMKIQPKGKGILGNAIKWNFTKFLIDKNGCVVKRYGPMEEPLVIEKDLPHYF
SMILES,outcome,Potency,"activity change, negative = inhibition"
O=C(CO)[C@@H](O)[C@H](O)[C@@H](O)CO,inactive,–,–
CO/N=C(/C(=O)N[C@@H]1C(=O)N2C(C(=O)[O-])=C(C[n+]3ccn4ncccc43)CS[C@H]12)c1nsc(N)n1,–,17.8 µM (active),–
CC(C)(Oc1ccc(Cl)cc1)C(=O)OCCCOC(=O)C(C)(C)Oc1ccc(Cl)cc1,inactive,–,–
O=C(O)[C@@H](O)[C@H](O)[C@H](O)[C@@H](O)C(=O)O,inactive,–,–
C/C(=N/NC(=O)c1ccncc1)C(=O)O,–,–,-3.26% (inactive)
CCO[C@H](Cc1ccc(OCCc2ccc(OS(C)(=O)=O)cc2)cc1)C(=O)O,inactive,–,–
CCCCCC[C@@H](CCC)C(=O)O,inactive,–,–
NC(=O)C1(N2CCCCC2)CCN(CCCN2c3ccccc3CCc3ccc(Cl)cc32)CC1,–,–,-19.4% (inactive)
O=[N+]([O-])c1cncn1CCN1CCOCC1,–,–,-8.13% (inactive)
CCN(CC)CC(=O)OCC(=O)[C@@]1(O)CC[C@H]2[C@@H]3CCC4=CC(=O)CC[C@]4(C)[C@H]3[C@@H](O)C[C@@]21C,inactive,–,–
NS(=O)(=O)c1cc2c(cc1Cl)CN(C1CCCCC1)C2=O,inactive,–,–
Cc1cccc(N(C)C(=S)Oc2ccc3c(c2)C2CCC3C2)c1 (stereo not given),–,–,4.11% (inactive)
CCCCCN(CCCOC)C(=O)C(CCC(=O)O)NC(=O)c1ccc(Cl)c(Cl)c1 (stereo not given),–,–,0.916% (inactive)
CCCCC/C=C\C/C=C\CCCCCCCC(=O)NC(C)c1ccccc1 (stereo not given),–,–,3.39% (inactive)
CN1CCC(=C2c3ccccc3CCc3cccnc32)CC1,inactive,–,–
O=C(O)CCC(=O)OC[C@@H](NC(=O)C(Cl)Cl)[C@H](O)c1ccc([N+](=O)[O-])cc1,inactive,–,–
CCCCC(O)/C=C(C)/C=C/C=C/C(=O)N1CCCC1=O (stereo not given),inactive,–,–

SMILES,outcome,Potency,"activity change, negative = inhibition"
Cc1nc(C2CCCCC2)c(-c2ccc(S(N)(=O)=O)c(F)c2)o1,–,–,0.0228% (inactive)
C[C@@H](C1=C(CCN(C)C)Cc2ccccc21)c1ccccn1,–,–,3.95% (inactive)
Cc1ccc(C(=O)C(=O)O)cc1C,–,–,-7.73% (inactive)
Oc1ccccc1,–,–,-8.21% (inactive)
NC(=O)NC1N=C([O][Al])NC1=O (stereo not given),–,–,-4.09% (inactive)
O=S(=O)(O)c1ccc2nc(-c3ccccc3)[nH]c2c1,inactive,–,–
CC(=O)OCC[N+](C)(C)C,–,–,4.91% (inactive)
CC(C)C(=O)Nc1cccc(C2CN3CCSC3=N2)c1 (stereo not given),inactive,–,–
C#CC(C)(CC)OC(=O)c1ccccc1C(=O)O (stereo not given),–,–,-1.46% (inactive)
CCCCN(CCN(CCCC)C(=O)N1CCOCC1)C(=O)N1CCOCC1,inactive,–,–
[O-][n+]1cccc(/C(Cl)=N/OC[C@@H](O)CN2CCCCC2)c1,–,–,2.67% (inactive)
CCCCCCCCCCCCCCCC[N+](C)(C)Cc1ccccc1,–,–,-22.1% (inactive)
CC(C)NCCCC1(C(N)=O)c2ccccc2-c2ccccc21,inactive,–,–
CCCc1ccc(OCC(=O)N2CCN(C(=O)COc3ccc(CCC)cc3OC)CC2)c(OC)c1,inactive,–,–
CC(=O)N(CC(=O)N(C)C)c1ccccc1,–,–,-8.57% (inactive)
CC(C)=CCC/C(C)=C/CC/C(C)=C/C(=O)OCC(=O)[C@@]1(O)CC[C@H]2[C@@H]3CCC4=CC(=O)C=C[C@]4(C)[C@H]3[C@@H](O)C[C@@]21C,inactive,–,–
